Source: PubChem BioAssay
Calls of active or inactive are those of the source. Rule as the data show it, unless noted: active = inhibition above about 80%; inactive = the rest.

Assays:
[1] = LFS_MB_P medulloblastoma growth inhibition, cell-based, chromothripsis tumors, cisplatin or BGB combos (AID 1671449); settings: LFS_MB_P medulloblastoma cells;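 also: cells exposed for 96 hours; 0% = vehicle DMSO and 100% = killing by high DMSO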
[2] = HDN33 neuroblastoma growth inhibition, cell-based, chromothripsis tumors, cisplatin or BGB combos (AID 1671450); settings: HDN33 neuroblastoma cells, stronger effect = higher value;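 also: cells exposed to compound for four days; 0% = vehicle DMSO and 100% = cell killing by high DMSO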
[3] = ICB984 medulloblastoma cell growth inhibition, synergistic combos for chromothripsis tumors, cisplatin or BGB combos (AID 1671451; call rule not given here;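 also: cells exposed for 96 hours before readout; 0% = vehicle DMSO and 100% = killing by high DMSO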); settings: ICB984 medulloblastoma cells, drug combinations, stronger effect = higher value
[4] = LFS_MB_1R medulloblastoma cell growth inhibition, synergistic combos for chromothripsis tumors, cisplatin or BGB combos (AID 1671452); settings: LFS_MB_1R medulloblastoma cells, stronger effect = higher value;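 also: cells exposed for 96 hours before readout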
[5] = HTB85 osteosarcoma cell growth inhibition, synergistic combos for chromothripsis tumors, BGB or cisplatin IC20 combos (AID 1671453); settings: HTB85 osteosarcoma cells, drug combinations, stronger effect = higher value;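 also: cells exposed for 96 hours before readout; 0% = vehicle DMSO and 100% = high DMSO killing control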
[6] = CRL2098 osteosarcoma cell growth inhibition, synergistic combos for chromothripsis tumors, BGB or cisplatin IC20 combos (AID 1671454); settings: CRL2098 osteosarcoma cells, drug combinations, stronger effect = higher value;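 also: cells exposed for 96 h before readout; 0% = vehicle DMSO and 100% = killing by high DMSO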
[7] = HD-MB03 medulloblastoma cell growth inhibition, synergistic combos for chromothripsis tumors, BGB or cisplatin IC20 combos (AID 1671455; in the data active = inhibition above about 83%;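 also: 0% = vehicle DMSO and 100% = high DMSO as cytotoxic control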); settings: HD-MB03 medulloblastoma cells, stronger effect = higher value
[8] = UWB1.289 ovarian carcinoma cell growth inhibition, synergistic combos for chromothripsis tumors, BGB or cisplatin combos (AID 1671456); settings: UWB1.289 ovarian carcinoma cells, stronger effect = higher value;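 also: cells exposed to compound for four days; 0% = vehicle DMSO and 100% = killing by high DMSO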
[9] = LFS_MB_2R medulloblastoma cell growth inhibition, synergistic combos for chromothripsis tumors, cisplatin combos (AID 1671457); settings: LFS_MB_2R medulloblastoma cells, stronger effect = higher value;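 also: cells exposed to compound for four days before readout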
[10] = MDA-MB-436 breast carcinoma cell growth inhibition, synergistic combos for chromothripsis tumors, BGB or cisplatin combos (AID 1671458; call rule not given here;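 also: cells exposed for 96 hours; 0% = vehicle DMSO and 100% = killing by high DMSO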); settings: MDA-MB-436 breast carcinoma growth inhibition, drug combinations, stronger effect = higher value
[11] = UWB1.289_BRCA1 ovarian cancer growth, cell-based, BGB or cisplatin combinations (AID 1671459); settings: UWB1.289 BRCA1 ovarian carcinoma, drug combinations, stronger effect = higher value
[12] = human astrocyte viability loss, single and combined drugs, cytotoxicity control for chromothriptic childhood tumor combination screen, cell-based, BGB or cisplatin IC20 combos (AID 1671460); settings: Human astrocytes, drug combinations, stronger effect = higher value;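 also: cells exposed to compounds for 96 hours before viability readout; 0% = vehicle and 100% = killing control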
[13] = growth inhibition of BT084 medulloblastoma cells, cell-based, ICGC_MB145, cisplatin and BGB IC40 combos (AID 1671461); settings: drug combinations, stronger effect = higher value;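 also: cells exposed to drugs for 96 hours; 0% = vehicle DMSO and 100% = high DMSO full killing control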
[14] = growth inhibition of RCMB18 medulloblastoma cells, cell-based, cisplatin and BGB IC40 combos (AID 1671462); settings: stronger effect = higher value;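 also: cells exposed to compound for four days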
[15] = growth inhibition of CRL1545 osteosarcoma cells, cell-based, cisplatin and BGB IC20 combos (AID 1671464); settings: stronger effect = higher value;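 also: cells exposed to compound for 96 hours before readout; 0% = vehicle DMSO and 100% = high DMSO killing control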
[16] = at 0.5 µM, stronger effect = higher value
[17] = measured here: combination with BGB IC20, at 0.005 µM
[18] = measured here: combination with BGB IC40, at 0.005 µM
[19] = measured here: combination with BGB IC40, at 0.05 µM
[20] = measured here: combination with cisplatin, at 0.5 µM, stronger effect = higher value
[21] = measured here: combination with cisplatin, at 5 µM, stronger effect = higher value
[22] = measured here: with BGB IC20 combination, at 0.5 µM
[23] = measured here: with cisplatin IC20 combination, at 0.5 µM
[24] = measured here: 5 uM single agent, at 5 µM
[25] = measured here: combination with cisplatin, at 0.5 µM
[26] = measured here: combination with cisplatin, at 5 µM
[27] = measured here: with BGB IC20, at 0.5 µM
[28] = measured here: with BGB IC20, at 5 µM
[29] = measured here: with cisplatin IC20, at 0.5 µM
[30] = measured here: with cisplatin IC20, at 5 µM
[31] = measured here: combination with BGB at IC20, at 0.5 µM
[32] = measured here: combination with cisplatin at IC20, at 0.5 µM
[33] = measured here: combo with BGB at IC20, at 0.5 µM
[34] = measured here: combo with cisplatin at IC20, at 0.5 µM
[35] = measured here: inhibition with BGB combination, at 0.05 µM
[36] = measured here: inhibition with cisplatin combination, at 0.05 µM
[37] = measured here: BGB combination, at 0.5 µM
[38] = measured here: BGB combination, at 5 µM
[39] = measured here: cisplatin combination, at 0.5 µM
[40] = measured here: cisplatin combination, at 5 µM
[41] = BGB combination, concentration series, at 5 µM
[42] = cisplatin combination, concentration series, at 5 µM
[43] = measured here: combo with BGB IC20, at 0.5 µM
[44] = measured here: combo with cisplatin IC20, at 0.5 µM
[45] = cisplatin combination, at 0.5 µM
[46] = measured here: BGB IC40 combination 0.05 uM, at 0.05 µM
[47] = measured here: BGB IC40 combination, at 0.05 µM

With `COc1cccc2c1C(=O)c1c(O)c3c(c(O)c1C2=O)CC(O)(C(C)=O)CC3OC1CC(N)C(O)C(C)O1` (stereo unspecified) the inhibition [1, 16] was -31.5% (inactive), the inhibition [1, 17] was 15.7% and the inhibition [1, 18] was -20.1%. It also gave an inhibition [1, 19] of 0.2%, an inhibition [1, 20] of -39.6% and an inhibition [1, 21] of 121%. For the same molecule, the inhibition ([2]; BGB combo, at 5 µM) was 99.8%, the inhibition ([2]; at 0.5 µM) was 99.4% (active) and the inhibition ([2]; cisplatin combo, at 5 µM) was 99.9%. The inhibition [2, 22] was 98.9%, the inhibition [2, 23] was 99.7% and the inhibition ([2]; single agent, at 5 µM) was 99.9%. It also gave an inhibition ([3]; BGB IC20 combo, at 0.005 µM) of 97.7%, an inhibition ([3]; BGB IC40 combo, at 0.005 µM) of 98% and an inhibition ([3]; BGB IC40 combo, at 0.05 µM) of 102%. For the same molecule, the inhibition ([3]; at 0.5 µM) was -13% (inactive), the inhibition ([3]; cisplatin combo, at 0.05 µM) was 102% and the inhibition ([3]; cisplatin combo, at 0.5 µM) was -18.7%. For the same molecule, the inhibition ([3]; cisplatin combo, at 5 µM) was 7.68%, the inhibition [3, 24] was 8.05% and the inhibition ([4]; at 0.5 µM) was 101% (active). For the same molecule, the inhibition [4, 19] was 85%, the inhibition [4, 25] was 101% and the inhibition [4, 26] was 104%. For the same molecule, the inhibition ([5]; at 0.5 µM) was 99.2% (active), the inhibition [5, 27] was 98.8% and the inhibition [5, 28] was 99.9%. It also gave an inhibition [5, 29] of 99.3%, an inhibition [5, 30] of 100% and an inhibition ([5]; single agent, at 5 µM) of 99.9%. The inhibition ([6]; at 0.5 µM) was 99.4% (active), the inhibition [6, 31] was 98.9% and the inhibition [6, 32] was 99.6%. The inhibition ([7]; at 0.5 µM) was 97.2% (active), the inhibition [7, 33] was 95.8% and the inhibition [7, 34] was 97.5%. The inhibition ([8]; at 0.5 µM) was 72.4% (inactive), the inhibition [8, 35] was 38.4% and the inhibition [8, 36] was 35.7%. The inhibition ([9]; at 0.5 µM) was 86.9% (active), the inhibition [9, 25] was 95.6% and the inhibition [9, 26] was 112%. For the same molecule, the inhibition ([10]; at 0.5 µM) was 87.4% (active), the inhibition [10, 37] was 85.1% and the inhibition [10, 38] was 89.2%. The inhibition [10, 39] was 91.5%, the inhibition [10, 40] was 95.1% and the inhibition [11, 41] was 104%. For the same molecule, the inhibition ([11]; at 0.5 µM) was 80.6% (active), the inhibition [11, 42] was 98.3% and the inhibition ([12]; at 0.5 µM) was 93.3% (active). The inhibition [12, 43] was 88.3%, the inhibition [12, 44] was 93.9% and the inhibition ([13]; at 0.5 µM) was 40.4% (inactive). It also gave an inhibition [13, 45] of 18.1%, an inhibition ([13]; cisplatin combination, at 5 µM) of 88% and an inhibition [13, 46] of -6.7%. For the same molecule, the inhibition ([13]; single agent, at 5 µM) was 88.2%, the inhibition ([14]; at 0.5 µM) was 79% (inactive) and the inhibition ([14]; cisplatin combo, at 5 µM) was 90.7%. It also gave an inhibition [14, 47] of 13.9%, an inhibition [14, 25] of 77.7% and an inhibition ([14]; single agent, at 5 µM) of 94.7%. For the same molecule, the inhibition ([15]; at 0.5 µM) was 99.5% (active), the inhibition [15, 22] was 99.1% and the inhibition [15, 23] was 99.7%. For the same molecule, the inhibition ([15]; single agent, at 0.05 µM) was 98.4% and the inhibition ([15]; single agent, at 5 µM) was 100%.
With `O=C(CCCCCCC(=O)Nc1ccc(I)cc1)NO` the inhibition [1, 16] was 14.6% (inactive), the inhibition [1, 17] was -13.9% and the inhibition [1, 18] was -26.4%. For the same molecule, the inhibition [1, 19] was -4.26%, the inhibition [1, 20] was 55% and the inhibition [1, 21] was 112%. For the same molecule, the inhibition ([2]; BGB combo, at 5 µM) was 92.7%, the inhibition ([2]; at 0.5 µM) was 2.25% (inactive) and the inhibition ([2]; cisplatin combo, at 5 µM) was 96.8%. It also gave an inhibition [2, 22] of 2.67%, an inhibition [2, 23] of 4.68% and an inhibition ([2]; single agent, at 5 µM) of 96.1%. It also gave an inhibition ([3]; BGB IC20 combo, at 0.005 µM) of -14%, an inhibition ([3]; BGB IC40 combo, at 0.005 µM) of -21.6% and an inhibition ([3]; BGB IC40 combo, at 0.05 µM) of 79.6%. The inhibition ([3]; at 0.5 µM) was -43% (inactive), the inhibition ([3]; cisplatin combo, at 0.05 µM) was 78.8% and the inhibition ([3]; cisplatin combo, at 0.5 µM) was -63.2%. The inhibition ([3]; cisplatin combo, at 5 µM) was -38.3%, the inhibition [3, 24] was -6.51% and the inhibition ([4]; at 0.5 µM) was 4.61% (inactive). It also gave an inhibition [4, 19] of -30%, an inhibition [4, 25] of 7% and an inhibition [4, 26] of 97.8%. The inhibition ([5]; at 0.5 µM) was -14.1% (inactive), the inhibition [5, 27] was -30.7% and the inhibition [5, 28] was 58%. The inhibition [5, 29] was -7.38%, the inhibition [5, 30] was 98.3% and the inhibition ([5]; single agent, at 5 µM) was 68.5%. For the same molecule, the inhibition ([6]; at 0.5 µM) was -40.1% (inactive), the inhibition [6, 31] was -46.1% and the inhibition [6, 32] was -23.5%. For the same molecule, the inhibition ([7]; at 0.5 µM) was 12.8% (inactive), the inhibition [7, 33] was 5.06% and the inhibition [7, 34] was 20.3%. For the same molecule, the inhibition ([8]; at 0.5 µM) was 14.7% (inactive), the inhibition [8, 35] was -32% and the inhibition [8, 36] was -13.2%. The inhibition ([9]; at 0.5 µM) was -12.8% (inactive), the inhibition [9, 25] was 3.62% and the inhibition [9, 26] was 99%. The inhibition ([10]; at 0.5 µM) was -16.9% (inactive), the inhibition [10, 37] was -27.7% and the inhibition [10, 38] was 49.2%. It also gave an inhibition [10, 39] of -20.6%, an inhibition [10, 40] of 53.6% and an inhibition [11, 41] of 84.7%. For the same molecule, the inhibition ([11]; at 0.5 µM) was 7.03% (inactive), the inhibition [11, 42] was 105% and the inhibition ([12]; at 0.5 µM) was 29.2% (inactive). For the same molecule, the inhibition [12, 43] was 30.5%, the inhibition [12, 44] was 21.3% and the inhibition ([13]; at 0.5 µM) was 12.2% (inactive). It also gave an inhibition [13, 45] of 29.6%, an inhibition ([13]; cisplatin combination, at 5 µM) of 105% and an inhibition [13, 46] of -26.1%. The inhibition ([13]; single agent, at 5 µM) was 103%, the inhibition ([14]; at 0.5 µM) was 20.3% (inactive) and the inhibition ([14]; cisplatin combo, at 5 µM) was 94.9%. For the same molecule, the inhibition [14, 47] was -10.7%, the inhibition [14, 25] was 54.3% and the inhibition ([14]; single agent, at 5 µM) was 85.9%. The inhibition ([15]; at 0.5 µM) was 46.9% (inactive), the inhibition [15, 22] was 39.3% and the inhibition [15, 23] was 50.7%. It also gave an inhibition ([15]; single agent, at 0.05 µM) of -7.66% and an inhibition ([15]; single agent, at 5 µM) of 95.3%.
